High-throughput results deposited in PubChem BioAssay by National Center for Advancing Translational Sciences (NCATS).
Rows were chosen to be rich in hits. Some 15% of all compounds tested hit in one or more screens of this group.
TDP1 cell CPT: qHTS for Inhibitors of human tyrosyl-DNA phosphodiesterase 1 (TDP1): qHTS in cells in presence of CPT; chicken DT40 Tdp1-/-;hTDP1 cells + 20 nM CPT, ATP luminescence, 48 h; Potency, µM (highest dose often 46.2 µM), without a hit: at the highest dose activity change, negative = growth inhibition, actives largely listed as inhibitors; actives 12% (n = 420,000); AID 686979, 2013; also: nearly all actives have a fitted effect of over 55% in size
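Cell growth measured by CellTiter-Glo luminescence after a minimum 48 h, 37 C compound exposure with 20 nM CPT in Tdp1-knockout DT40 cells stably expressing hTDP1, seeded 400/well; qHTS titration format.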
12-LOX inh: Primary qHTS assay for inhibitors of human arachidonate 12S-lipoxygenase (ALOX12): Round 2 | Polyunsaturated fatty acid lipoxygenase ALOX12 (Homo sapiens), P18054 | purified 12hLO, xylenol orange hydroperoxide absorbance | Potency, µM (top dose mostly 108 µM), without a hit: top-dose activity change, negative = inhibition, hits mostly inhibitors | actives 1.1% (n = 580,000)
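Hydroperoxide product was detected by ferrous iron/xylenol orange as the 573 to 405 nm absorbance ratio. Arachidonic acid at 40 uM (final) was turned over for 30 min at room temperature by 150 nM human 12hLO, pH 7.0 Hepes buffer, after 15 min compound preincubation.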
RORg inh: qHTS for inhibitors of ROR gamma transcriptional activity; Potency, µM (titrated, usually from 53.6 µM), for the others: top-dose activity change, negative = inhibition, actives largely listed as inhibitors; actives 5.4% (n = 310,000); Drosophila S2 Gal4-RORgamma UAS-luciferase reporter, 20 h; Nuclear receptor ROR-gamma (Mus musculus), P51450; also: nearly all actives have a fitted effect of over 60% in size
Target sequence (P51450 whole entry, looked up, the tested form may be a part): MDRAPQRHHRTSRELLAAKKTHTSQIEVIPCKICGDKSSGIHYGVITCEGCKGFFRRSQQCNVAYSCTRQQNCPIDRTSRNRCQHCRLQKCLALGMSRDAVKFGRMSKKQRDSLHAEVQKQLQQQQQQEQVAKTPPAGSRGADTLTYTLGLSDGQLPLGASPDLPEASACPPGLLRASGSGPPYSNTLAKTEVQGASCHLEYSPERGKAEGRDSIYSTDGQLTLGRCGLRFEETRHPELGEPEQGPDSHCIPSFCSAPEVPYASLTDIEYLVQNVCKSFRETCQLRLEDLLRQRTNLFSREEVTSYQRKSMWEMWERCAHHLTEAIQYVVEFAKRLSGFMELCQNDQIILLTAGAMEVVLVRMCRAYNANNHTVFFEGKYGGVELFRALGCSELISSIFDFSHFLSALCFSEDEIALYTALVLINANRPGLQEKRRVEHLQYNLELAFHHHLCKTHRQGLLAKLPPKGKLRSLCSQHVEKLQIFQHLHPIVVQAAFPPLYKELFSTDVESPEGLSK
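A Gal4/UAS one-hybrid system in insect cells: metallothionein-promoter Gal4–ROR gamma fusion plus Photinus luciferase reporter. Copper sulfate 700 uM final, 20 hr ambient incubation, luminescent detection after 10 min with reagent.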
DT40 TDP1 no CPT: qHTS for Inhibitors of human tyrosyl-DNA phosphodiesterase 1 (TDP1): qHTS in cells in absence of CPT; AID 686978, 2013; Potency, µM (series often up to 46.2 µM), for inactives: at the top dose activity change, negative = growth inhibition, most hits filed as inhibitors; actives 15% (n = 420,000); DT40 Tdp1-/- hTDP1 cells, no CPT, ATP luminescence, 48 h; also: nearly all actives have a fitted effect of over 55% in size
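DT40 Tdp1-/-;hTDP1 cells, no CPT (DMSO vehicle only), 400 cells/well; compounds pin-transferred; ≥48 hr, 37 °C; CellTiter-Glo 30 min RT dark, luminescence read.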
VP16 counter: VP16 counterscreen qHTS for inhibitors of ROR gamma transcriptional activity | Drosophila S2 Gal4-VP16 UAS-luciferase, luminescence, 20 h | Potency, µM (highest dose often 53.6 µM), without a hit: at the top dose activity, negative = inhibition, most hits filed as inhibitors | actives 3.5% (n = 310,000);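 also: Gal4-VP16 expression switched on by copper sulfate through the metallothionein promoter; nearly all actives have a fitted effect of over 50% in size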
ELG1 repair inh: qHTS screen for small molecules that inhibit ELG1-dependent DNA repair in human embryonic kidney (HEK293T) cells expressing luciferase-tagged ELG1. AID 504467, 2011. HEK293T ELG1-luciferase reporter, luminescence, 16 h; DNA damage induced by 5-fluorouridine. actives 2.3% (n = 330,000). Potency, µM (titrated, usually from 46.1 µM), for the others: top-dose activity change, negative = inhibition, most hits filed as inhibitors; also: nearly all actives have a fitted effect of over 55% in size
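In this reporter screen, reduction of luminescence relative to DMSO vehicle indicated activity. Compounds and 5-fluorouridine were added together to 2,000 cells per well, incubated for 16 hr at 37 °C, then developed with ONE-Glo.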
An asterisk follows results filed as active; u = inconclusive; x = no result shown; [ ] = dose if it differs, or a comment. Calls follow the shape of the dose curve; as a rule, active = well fitted curve in the direction sought with a large enough effect; inconclusive = small, poorly fitted or top-dose-only effect, or another doubt; inactive = no such curve, though single readings can be large; an effect the other way counts as inactive or inconclusive. % is scaled to controls: 0 for no effect and ±100 for the full control effect; potency is read from the fitted curve at half-maximal effect.

SMILES	TDP1 cell CPT	12-LOX inh	RORg inh	DT40 TDP1 no CPT	VP16 counter	ELG1 repair inh
COc1ccc(C2NN=C(c3ccc(C)cc3)S2)cc1 (stereo not drawn)	-28%	-23%	u	u	7.1µM*	u
CCOC(=O)C(=Cc1ccc(N(C)C)cc1)C(=O)c1ccccc1	16µM*	-6%	x	u	x	x
CC(C)Sc1nc(SCC(=O)NCc2ccco2)c2c3c(sc2n1)COC(C)(C)C3	u	u	14%	u	-4%	2.3µM*
O=[N+]([O-])c1ccc(CSc2ccccn2)cc1	0%	0%	30%	-6%	3%	u
CC(=O)c1ccc(NS(=O)(=O)c2ccc(-c3ccc(C)cc3)cc2)cc1	x	11%	x	x	x	x
CCc1ccc(-c2cc(C(=O)Nc3nn[nH]n3)c3ccccc3n2)cc1	x	1%	x	x	x	x
Cc1onc(-c2ccccc2)c1C(=O)Nc1sc2c(c1C(N)=O)CCC2	-25%	-19%	38%	u	1%	0%
Cc1c(C2(O)CCCCC2)[nH]c2cnccc12	-14%	-17%	x	-16%	x	u
CS(=O)(=O)Nc1ccc(C2=NN(C(=O)c3cccc(F)c3)C(c3cccs3)C2)cc1 (stereo not drawn)	u	39%	-26%	u	-5%	16µM*
C=CCNC(=O)c1c[nH]c2ccc(S(=O)(=O)N(C)c3ccc(OCC)cc3)cc2c1=O	21µM*	-3%	u	21µM*	-8%	u
O=C(NCc1ccccc1)C1C(c2ccc3c(c2)OCO3)=Nc2ccccc2N1C(=O)c1cccc(C(F)(F)F)c1 (stereo not drawn)	16µM*	u	x	u	x	x
O=C(/C=C/C=C/c1ccco1)c1ccc(N2CCOCC2)cc1	x	5µM*	x	x	x	x
NNC(=O)c1oc2nc(-c3ccccc3)cc(-c3ccccc3)c2c1N	-22%	9%	-8%	u	-8%	16µM*
CCc1cc2c(cc1C1(C)OCCO1)C(C)(C)CCC2(C)C	x	8%	x	x	x	x
Cc1ccccc1CS(=O)Cc1ccccc1F (stereo not drawn)	x	10%	x	x	x	x
COc1ccc2nc3cc(Cl)ccc3c(Nc3ccc(O)c(CN4CCN(C)CC4)c3)c2c1	1.8µM*	u	x	1.5µM*	x	x
CCOc1ccccc1CNC(=O)c1cnn(-c2ccc(C)cc2)c1-n1cccc1	u	-11%	x	21µM*	x	x
COc1cc(C2C3=C(CCCC3=O)Nc3ccc4ncccc4c32)ccc1O (stereo not drawn)	6.5µM*	-17%	12%	6.5µM*	17%	u
Cn1c(=O)c2c(nc(CN3CCc4ccccc4C3)n2Cc2ccc(Cl)cc2)n(C)c1=O	-18%	-19%	-32%	-4%	8%	26%
COC(=O)c1sccc1NC(=O)c1cccc(F)c1	-15%	7%	x	-8%	x	x
Cc1ccccc1Oc1ccc(-c2nc(N)nc(N)n2)cc1	-26%	u	22%	u	-2%	-3%
COc1ccc(S(=O)(=O)N(C)C[C@H]2Oc3ccc(NC(=O)C4CC4)cc3C(=O)N([C@H](C)CO)C[C@@H]2C)cc1	u	-7%	x	u	x	u
Oc1cccc(/C=N/Nc2cccc3cccnc23)c1	u	u	7.1µM*	u	u	u
Cc1cc(C)c(C)c(S(=O)(=O)NCc2ccncc2)c1C	21µM*	-4%	u	13µM*	u	2.9µM*
COc1ccc(-n2c(=O)c3c(C)c(C)sc3n(CC(=O)NCc3ccc(C)cc3)c2=O)c(OC)c1	-5%	-20%	x	-14%	x	x
SMILES	TDP1 cell CPT	12-LOX inh	RORg inh	DT40 TDP1 no CPT	VP16 counter	ELG1 repair inh
CCCCCCCc1ccc(-c2ccc(OC(F)F)cc2)nc1	x	4%	x	x	x	x
C[C@H]1C=C2C=C[C@H](C)[C@H](CC[C@@H]3C[C@@H](O)CC(=O)O3)[C@H]2[C@@H](OC(=O)[C@@H](C)CCO)C1	27µM*	u	41%	27µM*	2%	x
CN1CCN(C(=O)Cn2c(=O)c3c(ncn3Cc3ccccc3)n(Cc3ccccc3)c2=O)CC1	x	-14%	x	x	x	x
CCCCc1cc(=O)oc2c(C)c(OCC(=O)N3CCC(C(=O)O)(c4ccccc4)CC3)ccc12	18%	-18%	7%	-23%	12%	2%
C=CCSc1nc2ccccc2c(=O)n1Cc1ccccc1	23%	-1%	-5%	-10%	4%	u
COc1cc(NC(=O)C2CCCN2C(=O)C23CC4CC(CC(C4)C2)C3)cc(OC)c1OC (stereo not drawn)	x	12%	x	x	x	x
CC(C)c1nc(SCC(=O)Nc2nc3c(s2)CCCC3)c2ccccc2n1	18µM*	-23%	u	11µM*	u	-3%
O=C(OCc1nc2ccccc2o1)c1ccc(Cl)c(S(=O)(=O)N2CCCCCC2)c1	x	4%	x	x	x	x
COCCN(C(=S)Nc1cccc(C)c1)C(C)c1cccnc1 (stereo not drawn)	4%	14%	11µM*	0%	-4%	12%
COc1cn(-c2ccccc2)nc1C(=O)Nc1ccccc1	4%	-10%	2%	-29%	-19%	u
Cc1cc2c(C)cc(=O)[nH]c2cc1NC(=O)CCl	5.2µM*	u	u	2.3µM*	u	u
N#Cc1ccc(NCCNc2ncccn2)nc1	x	-11%	x	x	x	x
CCc1ccc(/C=C2\SC(=S)N(CCC(=O)NCCCN3CCOCC3)C2=O)cc1	u	u	5%	u	2%	7%
Cc1cccc(C)c1NC(=S)NC(=O)c1ccc(Br)o1	u	45µM*	3.2µM*	u	u	1%
O=C([C@H]1C[C@@H](F)CN1S(=O)(=O)c1ccc(Cl)cc1)N1CCOCC1	x	24%	x	x	x	x
CSc1ccc(/C=C(\C#N)C(=O)NC2CCCCC2C)cc1 (stereo not drawn)	u	-2%	u	10µM*	u	-16%
COc1ccc(Cc2nnc(NC(=O)c3ccc(OC)c(OC)c3)s2)cc1	23µM*	4%	-2%	23µM*	-3%	-18%
O=C(c1cccc(Cl)c1)N1CCN(C(=O)c2ccccc2F)CC1	-28%	10%	9%	-2%	-4%	-3%
O=CN1CCCC(n2cnc3cccnc32)C1 (stereo not drawn)	x	50%[176 µM]	x	x	x	x
Cc1ccccc1-c1nn2c(COc3ccc(F)cc3)nnc2s1	x	6%	x	x	x	x
